Data: PubChem BioAssay (EPA / NIEHS)
Several values for one entry are separate records, joined by “and”; a condition that tells them apart may be missing. Equal values may be shown once. Some compounds were tested as several samples or in several runs, with calls that do not always agree. Activity calls are given as the source filed them. The calls were made as follows: active = hit-call score of the fitted dose curve at least 0.9, where 1 is the maximum; inactive = score below 0.9.

Key:
[1] = read-out: C-C motif chemokine 2 (Homo sapiens) (UniProt P13500); assay: BSK_KF3CT_MCP1: BioMAP Diversity Plus: KF3CT Assay for Monocyte Chemoattractant Protein 1 (MCP1/CCL2) Biomarker Activity (AID 2283073); details: primary human keratinocytes with fibroblasts; actives raise or lower the signal
Procedure, shortened: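 Keratinocytes and foreskin fibroblasts were co-cultured, dosed with chemical, and sampled 24 h later. MCP-1 was quantified by ELISA, and the endpoint was analyzed with bidirectional fitting using DMSO as negative control.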

[2] = read-out: Matrix Metallopeptidase 9 (MMP9), MMP9 (gene 4318); assay: BSK_KF3CT_MMP9: BioMAP Diversity Plus: KF3CT Assay for Matrix Metallopeptidase 9 (MMP9) Biomarker Activity (AID 2283074); details: primary human keratinocytes with fibroblasts; actives raise or lower the signal;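 as to AC50: MMP9 protein level quantified by ELISA in the co-culture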
Procedure, shortened: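 MMP-9 quantified by ELISA after 24 h chemical treatment of primary human skin keratinocyte/fibroblast co-cultures; gain or loss fitted against DMSO, with parallel SRB staining (0.1% SRB, 560 nm) for overt cytotoxicity.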

[3] = read-out: urokinase plasminogen activator (uPA), PLAU (gene 5328); assay: BSK_KF3CT_uPA: BioMAP Diversity Plus: KF3CT Assay for urokinase plasminogen activator (uPA) Biomarker Activity (AID 2283075); details: primary human keratinocytes with fibroblasts; actives raise or lower the signal
Procedure, shortened: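 ELISA read-out of uPA 24 h after dosing human skin keratinocytes co-cultured with foreskin fibroblasts. Signal change fitted both ways relative to DMSO; sulforhodamine B on parallel cultures marks overt cytotoxicity.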

[4] = read-out: CD40, CD40 (gene 958); assay: BSK_LPS_CD40: BioMAP Diversity Plus: LPS Assay for CD40 Biomarker Activity (AID 2283076); details: primary human HUVEC with PBMC; actives raise or lower the signal
Procedure, shortened: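 CD40 signal, measured by ELISA, is fitted in both directions relative to DMSO vehicle. The system is an LPS-driven human vascular primary co-culture of endothelial cells and PBMC, sampled 24 h after compound addition.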

[5] = read-out: E-selectin (Homo sapiens) (UniProt P16581); assay: BSK_LPS_Eselectin: BioMAP Diversity Plus: LPS Assay for Eselectin Biomarker Activity (AID 2283077); details: primary human HUVEC with PBMC; actives raise or lower the signal
Procedure, shortened: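 Signal of E-selectin, detected by ELISA, served as the endpoint; cells were umbilical vein endothelium with PBMC, read 24 h after treatment. DMSO defined baseline, and both increases and decreases were fitted.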

[6] = read-out: Interleukin-8 (IL8), CXCL8 (gene 3576); assay: BSK_LPS_IL8: BioMAP Diversity Plus: LPS Assay for Interleukin-8 (IL8) Biomarker Activity (AID 2283078); details: primary human HUVEC with PBMC; actives raise or lower the signal
Procedure, shortened: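 Endothelial cells and PBMC from human donors are co-cultured, treated with chemicals and LPS, then assayed for IL-8 by ELISA after 24 h. Parallel SRB staining (0.1% SRB after 10% TCA fixation, 560 nm) flags cytotoxicity.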

[7] = BSK_LPS_SRB: Viability Assessment in the BioMAP Diversity Plus: LPS Assay (AID 2283079); details: primary human HUVEC with PBMC;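 also: total protein by sulforhodamine B absorbance as a cytotoxicity measure; measured one day after compound addition; fitted in both directions against DMSO so loss or gain of signal counts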
Procedure, shortened: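 Overt cytotoxicity was gauged by sulforhodamine B total-protein staining in a primary human vascular endothelial and mononuclear cell co-culture 24 h post-dosing. Activity was fitted in both directions relative to DMSO.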

[8] = read-out: Interleukin-1 alpha (IL1a), IL1A (gene 3552); assay: BSK_LPS_IL1a: BioMAP Diversity Plus: LPS Assay for Interleukin-1 alpha (IL1a) Biomarker Activity (AID 2283080); details: primary human HUVEC with PBMC; actives raise or lower the signal
Procedure, shortened: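 Measured: IL-1 alpha via ELISA at 24 h in LPS-activated human umbilical vein endothelium–PBMC co-culture. Baseline: DMSO, bidirectional fitting.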

[9] = read-out: Monocyte Chemoattractant Protein-1 (MCP1), CCL2 (gene 6347); assay: BSK_LPS_MCP1: BioMAP Diversity Plus: LPS Assay for Monocyte Chemoattractant Protein-1 (MCP1) Biomarker Activity (AID 2283081); details: primary human HUVEC with PBMC; actives raise or lower the signal;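 as to AC50: secreted MCP-1 protein quantified by ELISA in culture supernatant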
Procedure, shortened: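 LPS-stimulated HUVEC/PBMC co-culture; chemical, 24 h; MCP-1 by ELISA; bidirectional fit vs DMSO; cytotoxicity via SRB (0.1% stain, 10% TCA fix, 560 nm) in parallel wells.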

[10] = BSK_LPS_PGE2: BioMAP Diversity Plus: LPS Assay for Prostaglandin E2 (PGE2) Biomarker Activity (AID 2283082); details: primary human HUVEC with PBMC; actives raise or lower the signal;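 as to AC50: secreted prostaglandin E2 measured by ELISA in LPS-stimulated co-culture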
Procedure, shortened: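 Compounds were added to the LPS co-culture of endothelium and PBMC, and PGE2 was measured by ELISA after 24 h. Responses in either direction were fitted with DMSO as baseline.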

Measured: AC50

Sequence of E-selectin (Homo sapiens) (P16581 whole entry, looked up): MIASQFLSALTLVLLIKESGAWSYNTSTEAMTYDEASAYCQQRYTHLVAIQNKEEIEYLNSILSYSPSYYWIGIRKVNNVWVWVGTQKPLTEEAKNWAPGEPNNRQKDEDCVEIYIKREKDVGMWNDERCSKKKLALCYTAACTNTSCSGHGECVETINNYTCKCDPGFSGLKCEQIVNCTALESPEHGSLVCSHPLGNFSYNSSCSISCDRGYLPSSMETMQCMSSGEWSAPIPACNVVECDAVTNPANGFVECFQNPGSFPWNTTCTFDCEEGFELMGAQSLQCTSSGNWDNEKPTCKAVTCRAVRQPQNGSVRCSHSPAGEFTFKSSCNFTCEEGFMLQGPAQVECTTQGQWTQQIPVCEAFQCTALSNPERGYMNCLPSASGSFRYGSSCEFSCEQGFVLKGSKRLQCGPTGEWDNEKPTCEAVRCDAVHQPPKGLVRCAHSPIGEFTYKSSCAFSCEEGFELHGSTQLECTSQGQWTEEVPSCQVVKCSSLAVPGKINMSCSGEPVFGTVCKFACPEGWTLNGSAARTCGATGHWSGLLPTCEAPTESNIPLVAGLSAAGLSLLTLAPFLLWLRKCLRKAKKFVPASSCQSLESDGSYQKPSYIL

Oc1ccc(C(c2ccc(O)cc2)(C(F)(F)F)C(F)(F)F)cc1
active: [1] 17.7 µM | [2] 20 µM | [3] 34.2 µM | [4] 18 µM | [5] 32.4 µM | [6] 32.1 µM | [7] 28 µM | [8] 20.2 µM | [9] 27.5 µM | [10] 19.6 µM

COc1ccc(O)c(C(C)(C)C)c1
inactive: [1] | [2] | [3] | [4] | [5] | [6] | [7] | [8] | [9]
active: [10] 1.71 µM and 2.48 µM and 4.59 µM

Cc1ccccc1[N+](=O)[O-]
inactive: [1] | [2] | [3] | [4] | [5] | [6] | [7] | [8] | [9] | [10]

Sc1ccccc1
inactive: [1] | [2] | [3] | [4] | [5] | [6] | [7] | [8] | [9] | [10]

Oc1c(Cl)c(Cl)c(Cl)c(Cl)c1Cl
inactive: [1] | [3] | [5] | [6] | [8] | [10]
active: [1] 10.8 µM | [2] 6.97 µM and 6.46 µM | [3] 27.4 µM | [4] 10.2 µM and 15.2 µM | [5] 27.1 µM | [6] 33.1 µM | [7] 15.1 µM and 26.4 µM | [8] 34.4 µM | [9] 2.92 µM and 30.4 µM | [10] 4.98 µM

Cc1cc(O)ccc1Cl
inactive: [1] | [2] | [3] | [4] | [5] | [6] | [7] | [8] | [9] | [10]

CCSC(=O)N(CC)C1CCCCC1
inactive: [1] | [2] | [3] | [4] | [5] | [6] | [7] | [8] | [9] | [10]

NS(=O)(=O)C(F)(F)C(F)(F)C(F)(F)C(F)(F)C(F)(F)C(F)(F)C(F)(F)C(F)(F)F
active: [1] 33.4 µM and 48.9 µM and 52.2 µM | [2] 12.2 µM and 19.9 µM and 20.4 µM | [3] 13.5 µM and 20.9 µM and 21.5 µM | [4] 23.9 µM and 39.6 µM and 39.1 µM | [5] 29.7 µM and 54.3 µM and 58.5 µM | [6] 30.1 µM and 45.6 µM and 49.8 µM | [7] 28.9 µM and 44.6 µM and 44.3 µM | [8] 32.1 µM and 48.7 µM and 52.2 µM | [9] 55.7 µM and 57.3 µM | [10] 52.2 µM and 51.9 µM
inactive: [9] | [10]

O=NN(c1ccccc1)c1ccccc1
active: [10] 2.14 µM
inactive: [1] | [2] | [3] | [4] | [5] | [6] | [7] | [8] | [9]

Cc1ccc(O)c(C)c1
active: [4] 11.6 µM | [10] 3.27 µM
inactive: [1] | [2] | [3] | [5] | [6] | [7] | [8] | [9]

O=C(O)C(F)(F)C(F)(F)C(F)(F)C(F)(F)C(F)(F)C(F)(F)C(F)(F)C(F)(F)C(F)(F)F
inactive: [4] | [5] | [6] | [8] | [10]
active: [1] 22.7 µM and 27.9 µM and 18.5 µM | [2] 20 µM and 30.2 µM and 27.5 µM | [3] 31.4 µM and 55 µM and 50.7 µM | [4] 30 µM and 49.1 µM | [5] 53.8 µM and 51 µM | [6] 46.1 µM and 46.7 µM | [7] 31.3 µM and 56.6 µM and 54.8 µM | [8] 45.7 µM and 45.5 µM | [9] 33.2 µM and 54.1 µM and 54.5 µM | [10] 24.7 µM and 39 µM

CC1=C2C[C@H]3[C@@H](CC=C4C[C@@H](O)CC[C@@]43C)[C@@H]2CC[C@]12O[C@@H]1C[C@H](C)CN[C@H]1[C@H]2C
inactive: [1] | [2] | [3] | [4] | [5] | [6] | [7] | [8] | [9] | [10]

Cc1cc2c3c(c1)C(c1ccccc1)=N[C@@H](NC(=O)c1ccncc1)C(=O)N3CC2
active: [4] 3.97 µM | [8] 3.97 µM
inactive: [1] | [2] | [3] | [5] | [6] | [7] | [9] | [10]

CCCCCCCCOC(=O)c1ccccc1C(=O)OCCCCCCCC
inactive: [1] | [2] | [3] | [4] | [5] | [6] | [7] | [8] | [9] | [10]

ClC1=C(Cl)[C@]2(Cl)[C@@H]3[C@@H]4C[C@@H]([C@H]5O[C@@H]45)[C@@H]3[C@@]1(Cl)C2(Cl)Cl
inactive: [1] | [2] | [3] | [4] | [5] | [6] | [7] | [8] | [9] | [10]

Nc1ccc(-c2ccc(N)cc2)cc1
active: [10] 8.27 µM
inactive: [1] | [2] | [3] | [4] | [5] | [6] | [7] | [8] | [9]

CN(C)c1nc(=O)n(C2CCCCC2)c(=O)n1C
inactive: [1] | [2] | [3] | [4] | [5] | [6] | [7] | [8] | [9] | [10]

Clc1ccc(Cl)cc1
inactive: [1] | [2] | [3] | [4] | [5] | [6] | [7] | [8] | [9] | [10]

Clc1ccc(C(Cl)(Cl)Cl)cc1
inactive: [1] | [2] | [3] | [4] | [5] | [6] | [7] | [8] | [9] | [10]

COS(=O)(=O)OC
inactive: [1] | [2] | [3] | [4] | [5] | [6] | [7] | [8] | [9] | [10]

O=C(O)C(F)(F)C(F)(F)C(F)(F)C(F)(F)C(F)(F)C(F)(F)C(F)(F)C(F)(F)F
active: [1] 17.7 µM and 24.9 µM | [2] 33.2 µM and 35.9 µM and 30 µM | [4] 48.3 µM and 45.1 µM | [6] 7.33 µM and 50.3 µM | [7] 53.5 µM and 55 µM | [8] 44.1 µM | [9] 47.9 µM and 58.4 µM | [10] 20 µM and 19.9 µM and 14.8 µM
inactive: [1] | [3] | [4] | [5] | [6] | [7] | [8] | [9]

CC(C)C(=O)OCC(C)(C)C(OC(=O)C(C)C)C(C)C (stereo not given)
inactive: [1] | [2] | [3] | [4] | [5] | [6] | [7] | [8] | [9] | [10]

ClC1=C(Cl)[C@]2(Cl)[C@@H]3[C@@H](Cl)[C@H]4O[C@H]4[C@@H]3C1(Cl)C2(Cl)Cl
inactive: [1] | [2] | [3] | [4] | [5] | [6] | [8] | [9] | [10]
active: [7] 6.81 µM

c1cc2ccc3cccc4ccc(c1)c2c34
inactive: [1] | [2] | [3] | [4] | [5] | [6] | [7] | [8] | [9] | [10]

Cc1ccccc1O
inactive: [1] | [2] | [3] | [4] | [5] | [6] | [7] | [8] | [9]
active: [10] 3.97 µM

CN(C)CCO
inactive: [1] | [2] | [3] | [4] | [5] | [6] | [7] | [8] | [9] | [10]

CC(c1ccc(O)cc1)(c1ccc(O)cc1)c1ccc(O)cc1
inactive: [6] | [8]
active: [1] 20 µM | [2] 25.2 µM | [3] 20 µM | [4] 20 µM | [5] 32.7 µM | [7] 23.9 µM | [9] 20 µM | [10] 34.6 µM

O=S(=O)(O)C(F)(F)C(F)(F)C(F)(F)C(F)(F)C(F)(F)C(F)(F)F
active: [6] 14.6 µM and 43.9 µM
inactive: [1] | [2] | [3] | [4] | [5] | [6] | [7] | [8] | [9] | [10]

CCC(C)(c1ccc(O)cc1)c1ccc(O)cc1
inactive: [1] | [2] | [3] | [5] | [6] | [8] | [9]
active: [4] 20 µM | [7] 20 µM | [10] 13.3 µM

CO/C=C(/C(=O)OC)c1ccccc1COc1cccc(C(F)(F)F)n1
inactive: [1] | [3] | [8] | [10]
active: [2] 12.7 µM | [4] 18.3 µM | [5] 7.16 µM | [6] 3.06 µM | [7] 10.6 µM | [9] 4.01 µM

C=CC(=O)NCNC(=O)C=C
inactive: [1] | [2] | [3] | [4] | [5] | [6] | [7] | [8] | [9] | [10]
